Data taken from PubChem BioAssay (NCI).
Compounds without any hit were thinned out: in the full panel of roughly 79,000, 15% have a hit. Activity calls are given as the source filed them. Rule as the data show it: active = growth inhibition above about 70%; inactive = the rest.

Tests used:
[1] = NCI Yeast Anticancer Drug Screen. Data for the wt2 strain (AID 169);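 also: 0% = growth of vehicle-treated yeast cultures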; settings: S. cerevisiae wt2 strain growth inhibition, active compounds read high
Method in brief: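 This strain belongs to a panel of yeast strains with defined genetic alterations in DNA damage repair or cell cycle control. Compounds are applied, and growth inhibition is measured against vehicle-treated cultures.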

[2] = NCI Yeast Anticancer Drug Screen. Data for the mlh1 strain (AID 171);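 also: 0% = growth of vehicle-treated control cultures of the same strain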; settings: S. cerevisiae mlh1 strain growth inhibition, active compounds read high
Method in brief: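 Growth of the mutant yeast strain after compound exposure, expressed as inhibition relative to vehicle-only controls.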

[3] = NCI Yeast Anticancer Drug Screen. Data for the sgs1 strain (AID 173);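 also: 0% = growth of vehicle-only control cultures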; settings: S. cerevisiae sgs1 mutant, active compounds read high
Method in brief: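 Growth of a yeast strain bearing a defined genetic alteration is measured after compound treatment. Inhibition is expressed relative to vehicle-only controls.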

[4] = NCI Yeast Anticancer Drug Screen. Data for the mlh1 rad18 strain (AID 175); settings: S. cerevisiae mlh1 rad18 strain growth inhibition, active compounds read high
Method in brief: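 Read-out is yeast growth inhibition, calculated against vehicle-only controls. The compound was applied to a strain engineered with DNA damage repair alterations.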

[5] = NCI Yeast Anticancer Drug Screen. Data for the rad18 strain (AID 177); settings: S. cerevisiae rad18 mutant growth inhibition, active compounds read high
Method in brief: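 Growth of the mutant yeast strain after compound exposure, normalised to vehicle-only cultures.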

[6] = NCI Yeast Anticancer Drug Screen. Data for the rad52 strain (AID 147);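 also: 0% = growth of vehicle-treated control cultures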; settings: S. cerevisiae rad52 mutant growth inhibition, active compounds read high
Method in brief: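 Compounds are applied to a genetically defined yeast strain lacking normal DNA damage repair, and inhibition of growth is expressed relative to cultures given vehicle only.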

[7] = NCI Yeast Anticancer Drug Screen. Data for the wt1 strain (AID 149);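 also: 0% = growth of vehicle-treated wt1 cultures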; settings: S. cerevisiae wt1 strain (SPY 50644) growth inhibition, active compounds read high
Method in brief: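 Growth inhibition read against vehicle controls after compound exposure of the wt1 yeast strain.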

[8] = NCI Yeast Anticancer Drug Screen. Data for the rad50EPP+ strain (AID 151);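 also: 0% = growth of vehicle-treated control cultures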; settings: S. cerevisiae rad50 mutant strain, active compounds read high
Method in brief: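 Compounds were applied to the rad50EPP+ yeast strain, which bears a defined DNA repair alteration, and growth inhibition was determined relative to vehicle-treated cultures.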

[9] = NCI Yeast Anticancer Drug Screen. Data for the mgt1 strain (AID 153); settings: S. cerevisiae mgt1 mutant growth inhibition, active compounds read high
Method in brief: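 Strain: mgt1 yeast, one of a set carrying defined DNA damage repair or cell cycle control alterations. Compound-treated growth compared with vehicle.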

[10] = NCI Yeast Anticancer Drug Screen. Data for the rad50 strain (AID 155);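 also: 0% = growth of vehicle-only cultures of the same strain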; settings: S. cerevisiae rad50 strain growth inhibition, active compounds read high
Method in brief: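 Readout: growth inhibition relative to vehicle-treated cultures. Compound exposure was carried out in a genetically defined yeast strain deficient in DNA damage repair.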

[11] = NCI Yeast Anticancer Drug Screen. Data for the mec2-1 strain (AID 157); settings: S. cerevisiae mec2-1 strain, active compounds read high
Method in brief: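 Strain: mec2-1 (DNA repair/cell cycle alteration). Compound exposure, then growth measured; inhibition expressed relative to vehicle.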

[12] = NCI Yeast Anticancer Drug Screen. Data for the rad14 strain (AID 159);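 also: 0% = growth of vehicle-treated control cultures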; settings: S. cerevisiae rad14 strain growth inhibition, active compounds read high
Method in brief: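 Growth inhibition vs vehicle controls; genetically altered yeast strain (DNA damage repair defect) treated with test compounds.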

[13] = NCI Yeast Anticancer Drug Screen. Data for the sgs1 mgt1 strain (AID 161);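 also: 0% = growth of cultures given vehicle only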; settings: S. cerevisiae sgs1 mgt1 strain, active compounds read high
Method in brief: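 Inhibition of yeast growth, normalised to vehicle-treated controls, is reported for a strain bearing genetic alterations in DNA damage repair.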

[14] = NCI Yeast Anticancer Drug Screen. Data for the CLN2oe strain (AID 163);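 also: 0% = growth of vehicle-only control cultures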; settings: S. cerevisiae CLN2oe strain, active compounds read high
Method in brief: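 Growth of a genetically modified yeast strain is measured after compound exposure and compared with cultures given vehicle alone.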

[15] = NCI Yeast Anticancer Drug Screen. Data for the cln2 rad14 strain (AID 165);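 also: 0% = growth equal to vehicle treated cultures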; settings: S. cerevisiae cln2 rad14 strain, active compounds read high
Method in brief: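 Compounds are applied to the cln2 rad14 yeast strain, and growth is then compared with that of vehicle-treated cultures to give inhibition.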

[16] = NCI Yeast Anticancer Drug Screen. Data for the bub3 strain (AID 167); settings: S. cerevisiae bub3 mutant strain, active compounds read high
Method in brief: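 Readout: yeast growth inhibition, expressed relative to vehicle-only wells. The test organism is a mutant strain from a panel with lesions in DNA repair or checkpoint genes.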

[17] = at 5.0 µM (retest, dose inferred, filed as 0.5)
[18] = at 50.0 µM (retest, dose inferred, filed as 5.0)

Measured: growth inhibition

C=CCNC1=C2C[C@@H](C)C[C@H](OC)[C@H](O)[C@@H](C)/C=C(\C)[C@H](OC(N)=O)[C@@H](OC)/C=C\C=C(/C)C(=O)NC(=CC1=O)C2=O
active: [1]; at 33.0 µM 93% | [1]; at 100.0 µM 96% | [2]; at 33.0 µM 94% | [2]; at 100.0 µM 95% | [3]; at 33.0 µM 94% | [3]; at 100.0 µM 96% | [4]; [18] 97% | [4]; at 50.0 µM 89.1% | [5]; at 33.0 µM 95% | [5]; at 100.0 µM 95%
inactive: [1]; at 1.2 µM -51% | [1]; at 3.7 µM -65% | [1]; at 11.0 µM 33% | [2]; at 1.2 µM -36% | [2]; at 3.7 µM -56% | [2]; at 11.0 µM 50% | [3]; at 1.2 µM -34% | [3]; at 3.7 µM -10% | [3]; at 11.0 µM 56% | [4]; [17] -7% | [5]; at 1.2 µM -22% | [5]; at 3.7 µM -23% | [5]; at 11.0 µM 68%

OC1(c2ccccc2)C2CC=CC2C1(c1ccccc1)c1ccccc1 (stereo unspecified)
active: [13]; [18] 70% | [3]; at 100.0 µM 77% | [4]; [18] 76%
inactive: [6]; at 1.2 µM 0% | [6]; at 3.7 µM -1% | [6]; at 11.0 µM 4% | [6]; at 33.0 µM 34% | [6]; at 100.0 µM 63% | [7]; at 1.2 µM -4% | [7]; at 3.7 µM -7% | [7]; at 11.0 µM -8% | [7]; at 33.0 µM -7% | [7]; at 100.0 µM 21% | [8]; at 1.2 µM -7% | [8]; at 3.7 µM -1% | [8]; at 11.0 µM 2% | [8]; at 33.0 µM -5% | [8]; at 100.0 µM -5% | [9]; at 1.2 µM -4% | [9]; at 3.7 µM -2% | [9]; at 11.0 µM -5% | [9]; at 33.0 µM -4% | [9]; at 100.0 µM 16% | [10]; at 1.2 µM -2% | [10]; at 3.7 µM 6% | [10]; [17] 12% | [10]; at 11.0 µM 12% | [10]; at 33.0 µM 43% | [10]; [18] 53% | [10]; at 50.0 µM 12.1% | [10]; at 100.0 µM 62% | [11]; at 1.2 µM -3% | [11]; at 3.7 µM -2% | [11]; [17] -6% | [11]; at 11.0 µM -6% | [11]; at 33.0 µM 18% | [11]; [18] -10% | [11]; at 50.0 µM -14.2% | [11]; at 100.0 µM 49% | [12]; at 1.2 µM -3% | [12]; at 3.7 µM 4% | [12]; at 11.0 µM 6% | [12]; at 33.0 µM 0% | [12]; at 100.0 µM 19% | [13]; [17] 16% | [13]; at 50.0 µM 11.1% | [14]; at 1.2 µM 2% | [14]; at 3.7 µM 8% | [14]; at 11.0 µM 2% | [14]; at 33.0 µM -7% | [14]; at 100.0 µM 10% | [15]; [17] 15% | [15]; [18] 19% | [15]; at 50.0 µM -3.15% | [16]; at 1.2 µM 0% | [16]; at 3.7 µM 2% | [16]; [17] -3% | [16]; at 11.0 µM -9% | [16]; at 33.0 µM 2% | [16]; [18] 52% | [16]; at 50.0 µM 10.9% | [16]; at 100.0 µM 27% | [1]; at 1.2 µM -8% | [1]; at 3.7 µM -11% | [1]; at 11.0 µM -8% | [1]; at 33.0 µM 7% | [1]; at 100.0 µM 54% | [2]; at 1.2 µM -3% | [2]; at 3.7 µM 1% | [2]; at 11.0 µM 7% | [2]; at 33.0 µM 13% | [2]; at 100.0 µM 45% | [3]; at 1.2 µM -15% | [3]; at 3.7 µM -2% | [3]; at 11.0 µM -2% | [3]; at 33.0 µM 54% | [4]; [17] 19% | [4]; at 50.0 µM 0.45% | [5]; at 1.2 µM -8% | [5]; at 3.7 µM -4% | [5]; at 11.0 µM -4% | [5]; at 33.0 µM 1% | [5]; at 100.0 µM 41%
